Results on 15 compounds are retold here after PubChem BioAssay (NCI).

Among the test systems are NCI-H23 lung; NCI-H226 lung; NCI-H322M lung; NCI-H460 lung; HOP-92 NSCLC; NCI-H522 lung; A549/ATCC NSCLC; 786-0 renal; COLO 205 colon; HOP-62 NSCLC.
Common to all, as to assay: NCI-60 one-dose screen, 48 h (100 = growth as untreated, 0 = no growth, -100 = all killed)
What all share (details): 10 µM unless noted

Molecules are shown by their SMILES. Compounds without any hit were thinned out: in the full panel of roughly 83,000, 20% have a hit.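 A percent growth of 40 corresponds to 60% growth inhibition; 0 means no net growth; -100 means all cells died. Active threshold: below 10.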 A number with no mark means an inactive call. The source made the active and inactive calls.

In the case of `O=C(CCN1CCCC1)Nc1ccc2c(Nc3ccc(F)cc3)c3ccccc3nc2c1`, the growth was -12.8% (active) in the assay on NCI-H23 lung; 42.7% in the assay with NCI-H226 lung; -14.6% (active) with NCI-H322M lung; -66.4% (active) with NCI-H460 lung; 4.17% (active) in the assay with HOP-92 NSCLC; -22.6% (active) in the assay with NCI-H522 lung. The growth in the assay with A549/ATCC NSCLC is -21.8% (active); in the assay on 786-0 renal it was -35.9% (active); with COLO 205 colon, -33.2% (active).
`C=C(C)[C@@H]1CC[C@]2(C(=O)N3CCN(C)CC3)CC[C@]3(C)[C@H](CC[C@@H]4[C@@]5(C)C/C(=C/c6cccnc6)C(=O)C(C)(C)[C@@H]5CC[C@]43C)[C@@H]12`: the growth in the assay with NCI-H23 lung is 78.5%; with NCI-H226 lung, 72.7%; in the assay on NCI-H322M lung, 107%; with NCI-H460 lung, 44.3%; in the assay on HOP-92 NSCLC, 52.8%; in the assay with NCI-H522 lung, 59%. Also, the growth is 49.4% in the assay on A549/ATCC NSCLC, 75.7% in the assay on 786-0 renal and 65% with COLO 205 colon.
For the compound `COc1cc2c(=O)n(CCCN(C)C)c3c4cc5c(cc4ccc3c2cc1OC)OCO5`, the growth in the assay on NCI-H23 lung was 58.6%; in the assay with NCI-H226 lung, 52.8%; with NCI-H322M lung, 61.6%; in the assay with NCI-H460 lung, 18.2%; in the assay with HOP-92 NSCLC it was 67.7%; with NCI-H522 lung, 53.9%. For the same compound, the growth is 41.8% in the assay with A549/ATCC NSCLC, 62.8% with 786-0 renal and 49% with COLO 205 colon.
Regarding `Cn1cc(CC2CC(=O)N(c3ccccc3)C2=O)sc1=NC(=O)c1ccccc1` (centres undefined), the growth with NCI-H23 lung is 95.8%; with NCI-H226 lung it was 97.5%; in the assay on NCI-H322M lung, 92.5%; with NCI-H460 lung, 106%; in the assay on HOP-92 NSCLC it was 85.1%; in the assay on NCI-H522 lung it was 92.8%. For the same compound, the growth in the assay on A549/ATCC NSCLC was 101%; in the assay on 786-0 renal, 94.4%; in the assay with COLO 205 colon, 111%.
As to `O=C(Cn1c[n+](CC(=O)c2ccc(-c3ccccc3)cc2)c2ccccc21)Nc1cccc2cccnc12`, the growth in the assay on NCI-H23 lung is 23.8%; in the assay with NCI-H226 lung, 50.4%; with NCI-H322M lung, 77.2%; in the assay with NCI-H460 lung, 28.7%; in the assay on HOP-92 NSCLC, -4.57% (active); in the assay with A549/ATCC NSCLC, 59.9%. Also, the growth in the assay on 786-0 renal is 44.4%.
Regarding `COc1cc2c(c(O)c1Cl)C(=O)c1c(O)cc(C[C@H](C)O)cc1[C@H]2[C@H]1c2cc(C[C@H](C)O)cc(O)c2C(=O)c2c1cc(OC)c(Cl)c2O`, the growth is 9.36% (active) in the assay on NCI-H23 lung; 17.7% with NCI-H322M lung; 12.4% in the assay with HOP-62 NSCLC; -0.266% (active) with NCI-H460 lung; -24.2% (active) in the assay with HOP-92 NSCLC; 5.59% (active) with NCI-H522 lung. The growth was 12.5% in the assay with A549/ATCC NSCLC, 14.3% with 786-0 renal and -72.5% (active) in the assay on COLO 205 colon.
Take `CCN1CCN(CCNc2nccc(-c3c(-c4cccc(OC)c4)nc4occn34)n2)S1(=O)=O`: the growth in the assay on NCI-H23 lung is 105%; in the assay with NCI-H226 lung it was 92.2%; in the assay with NCI-H322M lung it was 111%; with NCI-H460 lung, 96.7%; in the assay on HOP-92 NSCLC, 84.5%; in the assay on NCI-H522 lung it was 89.5%. In addition, the growth with A549/ATCC NSCLC was 101%; in the assay with 786-0 renal it was 113%; in the assay with COLO 205 colon it was 42.6%.
In the case of `COC1=CC(=O)c2ccccc2C1=O`, the growth with NCI-H23 lung was 48.9%; in the assay with NCI-H226 lung, 104%; in the assay with NCI-H322M lung, 94.9%; with NCI-H460 lung, 106%; in the assay on HOP-92 NSCLC, 127%; in the assay on A549/ATCC NSCLC it was 97.4%. Besides, the values for the growth in the assay with 786-0 renal and in the assay on COLO 205 colon were 105% and 117%, respectively.
Turning to `CC(Sc1nc2ccccc2c(=O)n1CCc1ccc(S(N)(=O)=O)cc1)C(=O)Nc1ccc(Cl)cc1` (centres undefined), the growth in the assay with NCI-H23 lung is 79.5%; with NCI-H322M lung it was 73.4%; in the assay on HOP-62 NSCLC, 84.4%; with NCI-H460 lung, 94.7%; in the assay with HOP-92 NSCLC, 107%; in the assay on NCI-H522 lung, 56.3%. In addition, the figures for the growth in the assay with A549/ATCC NSCLC, with 786-0 renal and in the assay on COLO 205 colon were 69.6%, 80.2% and 106%, respectively.
As to `COc1cccc2c1c1nc3cc(C)c(C)cc3nc1n2CCN(C)C`, the growth was 18.4% with NCI-H23 lung; 24.7% in the assay on NCI-H322M lung; 24.9% with HOP-62 NSCLC; 7.95% (active) with NCI-H460 lung; 36.1% in the assay with HOP-92 NSCLC; -4.98% (active) in the assay on NCI-H522 lung. Further, the figures for the growth in the assay with A549/ATCC NSCLC, in the assay with 786-0 renal and in the assay on COLO 205 colon were 10.6%, 36% and 9.54% (active), respectively.
Regarding `CCNc1nc2ccc(Nc3ccnc4cc(Cl)ccc34)cc2[nH]1`, the growth with NCI-H23 lung was 89.6%; in the assay on NCI-H322M lung, 97.5%; with HOP-62 NSCLC, 94.7%; in the assay with NCI-H460 lung it was 85.9%; in the assay with HOP-92 NSCLC, 61%; in the assay on NCI-H522 lung, 98.3%. Also, the growth with A549/ATCC NSCLC is 90.8%; in the assay with 786-0 renal it was 72.2%; in the assay on COLO 205 colon, 61.2%.
For the compound `N#CC(C(=O)/C(=N/NC(=O)c1ccccc1O)C(C#N)c1ccccc1)c1ccccc1` (centres undefined), the growth is 70.5% in the assay on NCI-H226 lung; 68.4% in the assay on NCI-H322M lung; 30.8% with HOP-62 NSCLC; 24.3% in the assay on NCI-H460 lung; 40.4% in the assay on HOP-92 NSCLC; 67.9% with NCI-H522 lung. Moreover, the growth in the assay with A549/ATCC NSCLC is 20.1%; in the assay on 786-0 renal, 85.9%.
In the case of `CC(Oc1ccc(C(=O)O)cc1C(F)(F)F)c1ccc(Oc2ccccc2)cn1` (centres undefined), the growth was 98.6% in the assay on NCI-H23 lung; 99.5% in the assay on NCI-H322M lung; 99.1% in the assay with HOP-62 NSCLC; 104% with NCI-H460 lung; 97.8% in the assay on HOP-92 NSCLC; 88.2% in the assay on NCI-H522 lung. Further, the growth in the assay on A549/ATCC NSCLC is 99.9%; in the assay on 786-0 renal it was 99.4%; in the assay on COLO 205 colon, 130%.
Take `CC(=O)Oc1ccc(/C=N/NC(N)=S)nc1`: the growth in the assay with NCI-H23 lung is 37.8%; with NCI-H322M lung, 92.8%; in the assay with HOP-62 NSCLC, 74.5%; with NCI-H460 lung, 96.4%; with HOP-92 NSCLC it was 63.9%; with NCI-H522 lung, 74.5%. Besides, the values for the growth in the assay with A549/ATCC NSCLC, with 786-0 renal and with COLO 205 colon were 98.2%, 53.3% and 92.7%, respectively.
As to `CC(C)N1C(=O)S/C(=C2/SC(=O)N(C(C)C)C2=O)C1=O`, the growth was 102% with NCI-H226 lung; 93.4% in the assay on NCI-H322M lung; 111% in the assay on HOP-62 NSCLC; 102% in the assay with NCI-H460 lung; 74.6% in the assay on HOP-92 NSCLC; 89.9% in the assay with NCI-H522 lung. Further, the growth in the assay on A549/ATCC NSCLC was 101%.
